Reference: PubChem BioAssay (EPA / NIEHS)
Activity calls are given as the source filed them. Rule for the calls: active = hit-call score of the fitted dose curve at least 0.9, where 1 is the maximum; inactive = score below 0.9.

The molecules below were run against Bile acid receptor (Homo sapiens) (UniProt Q96RI1) (assay: ATG_IR1_CIS: Attagene CIS-FACTORIAL HepG2 Assay for human Nuclear Receptor Subfamily 1 Group H Member 4 (NR1H4), IR1 submotif (AID 2282946)). Conditions: IR1 reporter transcription, actives raise or lower the signal.
Description: ATG_CIS is a cell-based, multiplexed-readout assay that uses HepG2, a human liver cell line, with measurements taken at 24 hours after chemical dosing in a 24-well plate.ATG_IR1_CIS is one of 52 assay component(s) measured or calculated from the ATG_CIS assay. It is designed to make measurements of mRNA induction, a form of inducible reporter, as detected with fluorescence intensity signals by Reverse transcription polymerase chain reaction (RT-PCR) and Capillary electrophoresis technology.Data from the assay component ATG_IR1_CIS was analyzed into 1 assay endpoint. This assay endpoint, ATG_IR1_CIS, was analyzed with bidirectional fitting relative to DMSO as the negative control and baseline of activity. Using a type of inducible reporter, measures of mRNA for gain or loss-of-signal activity can be used to understand the reporter gene at the transcription factor-level as they relate to the gene NR1H4. Furthermore, this assay endpoint can be referred to as a primary readout, because this assay has produced multiple assay endpoints where this one serves a reporter gene function. To generalize the intended target to other relatable targets, this assay endpoint is annotated to the nuclear receptor intended target family, where the subfamily is non-steroidal.
Human liver HepG2 cells are transiently transfected with multiple reporter transcription units (MRTUs) in 6-well plates using FuGene 6 reagent (Roche; 3 ml FuGene/1 mg DNA). The MRTU constructs are regulated by a cis-regulating element (promoter). […] A major difference between the CIS and TRANS system is that in CIS activities of endogenous TFs are measured, whereas the TRANS assay evaluates changes in activities of exogenous, chimeric NR-Gal4 proteins. […] At the end of 24 hour incubation, total RNA was isolated using TriZol reagent (Invitrogen). The isolated RNA is then reverse-transcribed using oligo(dT) primer and Mo-MLV reverse transcriptase (Invitrogen) with DNAse I (Ambion) treatment for 30 min. The one-tenth of the produced cDNA was amplified by PCR using Taq DNA polymerase (Invitrogen) and two reporter sequence-specific primers. The PCR products were fluorescently labeled by primer extension with 6-arboxyfluorescein (6-FAM) 5'-labeled reporter sequence-specific primer (2 min at 95 C, 20 s at 68 C and 10 min at 72 C) and these products were digested with 5U of HpaI (New England Biolabs) for 2h at 37 C. The fragments were purified using Qiaquick PCR columns (Qiagen), analyzed on an ABI 3130xL genetic analyzer (Applied Biosystems) with peak positions identified by using a set of X-rhodamine (ROX)-labeled MapMarker1000 molecular weight standards (BioVentures). The raw capillary electrophoresis data was processed using Attagraph software (Attagene).

Sequence of Bile acid receptor (Homo sapiens) (Q96RI1 whole entry, looked up): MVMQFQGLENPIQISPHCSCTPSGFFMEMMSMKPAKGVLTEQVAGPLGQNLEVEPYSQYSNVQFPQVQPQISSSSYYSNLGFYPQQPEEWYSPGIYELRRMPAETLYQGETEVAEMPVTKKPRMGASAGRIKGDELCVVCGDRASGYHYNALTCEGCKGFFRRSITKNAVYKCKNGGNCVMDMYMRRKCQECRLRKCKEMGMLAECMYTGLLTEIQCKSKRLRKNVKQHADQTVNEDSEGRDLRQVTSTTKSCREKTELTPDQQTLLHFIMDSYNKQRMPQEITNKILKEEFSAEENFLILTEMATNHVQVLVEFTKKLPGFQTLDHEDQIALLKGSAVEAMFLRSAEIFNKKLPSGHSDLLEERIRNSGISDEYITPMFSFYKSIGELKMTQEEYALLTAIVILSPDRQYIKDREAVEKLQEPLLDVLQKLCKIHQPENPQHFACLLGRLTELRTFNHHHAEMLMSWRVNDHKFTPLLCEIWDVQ

SMILES | outcome | AC50
Cc1ccccc1CCO | inactive | –
O=C(O)C(F)(F)C(F)(F)C(F)(F)C(F)(F)C(=O)O | inactive | –
CC12CCC(CC1)C(C)(C)O2 | inactive | –
CCCCCCCC(=O)OCC(COC(=O)CCCCCCC)OC(=O)CCCCCCC | inactive | –
C=CC(=O)NC(C)(C)C | – | 27.5 µM (active)
O=C1CCCN1C1CCCCC1 | inactive | –
Oc1ccc(/C=C/c2cc(O)cc(O)c2)cc1 | inactive | –
CC(C)c1ccc2ncccc2c1 | inactive | –
O=C(O)/C=C/c1ccccc1 | inactive | –
CCOC(=O)[C@H](O)[C@@H](O)C(=O)OCC | inactive | –
C=CCCCCCCCCOC(C)=O | inactive | –
Nc1ccc(C(=O)OCCCOC(=O)c2ccc(N)cc2)cc1 | inactive | –
N=C1C=CC(=C(c2ccc(N)cc2)c2ccc(N)cc2)C=C1 | inactive | –
CC1(C)CCC[C@]2(C)[C@H]3CC(=O)O[C@]3(C)CC[C@@H]12 | inactive | –
CO[Si](CCCS)(OC)OC | inactive | –
O=C(O)c1ccc2c(c1)C(=O)OC2=O | inactive | –
COc1ccc(C(=O)c2ccccc2)c(O)c1 | – | 151 µM (active)
CCc1cccc(C)c1N(C(=O)CS(=O)(=O)O)C(C)COC (stereo not given) | inactive | –
CC(C)(C)C1CCC(=O)CC1 | inactive | –
CCCCCCCCCCCCC | inactive | –

SMILES | outcome | AC50
Cn1cccc1 | inactive | –
Cn1ccnc1 | inactive | –
C=CC(C)(CCC=C(C)C)OC(=O)C=Cc1ccccc1 (stereo not given) | inactive | –
CCCCCCCCC(CO)CCCCCC (stereo not given) | inactive | –
Nc1ncnc2nc[nH]c12 | inactive | –
CC(CC=O)CC(C)(C)C (stereo not given) | inactive | –
CCOC(=O)C1=NN(c2ccc(Cl)cc2Cl)C(C)(C(=O)OCC)C1 (stereo not given) | inactive | –
CN1CCN(C)CC1 | inactive | –
CC1OC(=O)C(C)OC1=O (stereo not given) | inactive | –
CCC1(C)C(=O)N(Cl)C(=O)N1Cl (stereo not given) | inactive | –
C=C[Si](OCCOC)(OCCOC)OCCOC | inactive | –
CCOC(=O)OC(=O)OCC | inactive | –
CCCCC(=O)O | inactive | –
Clc1cccnc1 | inactive | –
C[N+](C)(C)CCCNS(=O)(=O)C(F)(F)C(F)(F)C(F)(F)C(F)(F)C(F)(F)C(F)(F)C(F)(F)C(F)(F)F | inactive | –
CCCC/C=C/C=C\C=O | – | 71.6 µM (active)
CC(=O)/C=C/C1C(C)=CCCC1(C)C (stereo not given) | inactive | –
c1ccc(-c2nc3ccccc3[nH]2)cc1 | inactive | –
CCCCc1ccc(Cl)cc1 | inactive | –
[Cl][Eu]([Cl])[Cl] | inactive | –
